Screening results from PubChem BioAssay.
TDP1 cell CPT = DT40-hTDP1 cell growth loss with CPT; Potency, µM (series often up to 46.2 µM), for the others: at the top dose activity change, negative = growth inhibition, actives largely listed as inhibitors; actives 12% (n = 420,000); chicken DT40 Tdp1-/-;hTDP1 cells + 20 nM CPT, ATP luminescence, 48 h; also: potency is read from the fitted curve at half-maximal effect; nearly all actives have a fitted effect of over 55% in size
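Cell growth measured by CellTiter-Glo luminescence after a minimum 48 h, 37 C compound exposure with 20 nM CPT in Tdp1-knockout DT40 cells stably expressing hTDP1, seeded 400/well; qHTS titration format.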
ELG1 DNA repair = inhibitors of ELG1-dependent DNA repair in HEK293T cells | HEK293T ELG1-luciferase reporter, luminescence, 16 h; DNA damage induced by 5-fluorouridine | Potency, µM (titrated, usually from 46.1 µM), for inactives: top-dose activity change, negative = inhibition, most hits filed as inhibitors | actives 2.3% (n = 330,000) | AID 504467; also: potency is read from the fitted curve at half-maximal effect; nearly all actives have a fitted effect of over 55% in size
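Reporter activity after DNA damage by 5-fluorouridine is monitored. Compound-treated cells incubate 16 hr at 37 °C, then ONE-Glo is added for 30 min before luminescence reading.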
VP16 counter = counter-screen for ROR gamma inhibitors: Gal4-VP16 reporter; Potency, µM (series often up to 53.6 µM), for the others: at the top dose activity, negative = inhibition, actives largely listed as inhibitors; AID 2546; Drosophila S2 Gal4-VP16 UAS-luciferase, luminescence, 20 h; actives 3.5% (n = 310,000);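 also: Gal4-VP16 expression switched on by copper sulfate through the metallothionein promoter; potency is read from the fitted curve at half-maximal effect; nearly all actives have a fitted effect of over 50% in size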
TDP1 cell noCPT = qHTS for Inhibitors of human tyrosyl-DNA phosphodiesterase 1 (TDP1): qHTS in cells in absence of CPT; DT40 Tdp1-/- hTDP1 cells, no CPT, ATP luminescence, 48 h; Potency, µM (top dose mostly 46.2 µM), for the others: top-dose activity change, negative = growth inhibition, usual class: inhibitors; actives 15% (n = 420,000); AID 686978, 2013; also: potency is read from the fitted curve at half-maximal effect; nearly all actives have a fitted effect of over 55% in size
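Growth kinetics read by CellTiter-Glo luminescence after ≥48 hr at 37 °C. Cells: DT40 Tdp1-/- stably carrying human TDP1, 400 per well, compound exposure in the absence of CPT (DMSO vehicle).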
RORgamma inh = blocks mouse ROR gamma transcriptional activity. P51450. Drosophila S2 Gal4-RORgamma UAS-luciferase reporter, 20 h. Potency, µM (series often up to 53.6 µM), for the others: at the highest dose activity change, negative = inhibition, hits mostly inhibitors. actives 5.4% (n = 310,000). AID 2551; also: potency is read from the fitted curve at half-maximal effect; nearly all actives have a fitted effect of over 60% in size
Target sequence (P51450 whole entry, looked up, the tested form may be a part): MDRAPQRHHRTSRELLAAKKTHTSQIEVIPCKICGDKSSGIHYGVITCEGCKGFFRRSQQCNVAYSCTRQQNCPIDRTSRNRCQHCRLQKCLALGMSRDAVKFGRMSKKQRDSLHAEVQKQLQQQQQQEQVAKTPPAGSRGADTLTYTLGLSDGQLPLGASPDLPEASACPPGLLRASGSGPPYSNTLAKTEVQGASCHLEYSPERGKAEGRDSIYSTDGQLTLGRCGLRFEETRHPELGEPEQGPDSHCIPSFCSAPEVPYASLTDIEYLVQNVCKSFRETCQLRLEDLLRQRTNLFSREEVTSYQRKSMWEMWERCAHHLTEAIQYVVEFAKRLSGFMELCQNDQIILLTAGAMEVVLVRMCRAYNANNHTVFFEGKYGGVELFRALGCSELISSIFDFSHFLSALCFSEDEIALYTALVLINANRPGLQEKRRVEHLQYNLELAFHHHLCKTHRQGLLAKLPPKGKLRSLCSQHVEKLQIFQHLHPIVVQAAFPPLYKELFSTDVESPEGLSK
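Using a luciferase readout, inhibitors were identified by reduced reporter activity in Drosophila cells coexpressing a copper-inducible Gal4–ROR gamma fusion and UAS-driven Photinus luciferase, incubated 20 hr after 700 uM copper sulfate.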
IL1B secr inh = inhibitors of inflammasome signaling (IL-1 beta secretion) | actives 4.7% (n = 360,000) | activity change, % at 57.5 µM | THP-1 LPS/ATP IL-1B secretion, AlphaLISA, 16 h; active compounds read low; in the data active = activity change below about -50%; inconclusive = mostly about -30% to -49%
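Secreted IL-1B measured by AlphaLISA bead assay after 16 h compound exposure of THP-1 cells; compounds (final up to 57.5 uM) added 1 h before LPS (250 ng/mL) and ATP (1.25 mM) stimulation; lower signal means less secretion.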
* marks the source's active call; other numbers are inactive results; ? = inconclusive; . = no result shown; [ ] = another dose, or the depositor's remark. Sampled rows, rich in hits. Any-hit rate of the full collection: about 21%. Unless noted, calls follow the shape of the dose curve; as a rule, active = well fitted curve in the direction sought with a large enough effect; inconclusive = small, poorly fitted or top-dose-only effect, or another doubt; inactive = no such curve, though single readings can be large; an effect the other way counts as inactive or inconclusive. % is scaled to controls: 0 for no effect and ±100 for the full control effect.

SMILES | TDP1 cell CPT | ELG1 DNA repair | VP16 counter | TDP1 cell noCPT | RORgamma inh | IL1B secr inh
CN(C)C(CNC(=O)CSc1nc2sc3c(c2c(=O)n1C)CCCC3)c1ccccc1 (stereo unspecified) | 23µM* | -24% | . | 21µM* | . | -1
COc1cccc(NC(=O)CN(C)C(=O)CC(NC(=O)c2ccccc2Cl)c2ccccc2)c1 (stereo unspecified) | -2% | 4% | . | 7% | . | -4
O=C(Nc1ccccc1)N1CCCC2(CCN(C(=O)c3ccco3)CC2)C1 | 7% | . | -1% | 0% | 40% | .
Cc1ccc(CC(=O)Nc2nccs2)cc1C | -4% | ? | 2.5µM* | 2% | ? | -1
O=S1(=O)[C@H]2C[C@H](CO)O[C@@]2(CO)CN1Cc1ccc(-c2ccc(F)cc2)cc1 | ? | ? | . | ? | . | 64
Cc1cc(/C=C(\C#N)c2nnc(N3CCOCC3)n2-c2ccccc2)c(C)n1-c1ccccc1 | . | -9% | 19% | . | 8% | .
CCOC(=O)[C@]12CCCC=C1N(Cc1cccc3ccccc13)C(=O)[C@H](CC(=O)NCc1ccc(OC)c(OC)c1)C2 | ? | . | . | 16µM* | . | -69*
Cc1ccc(S(=O)(=O)N2CCN(C)CC2)c(C)c1N(C)S(=O)(=O)c1ccc(Cl)cc1 | ? | -14% | -13% | 23µM* | -33% | -13
Cc1cc2oc3c(c(=O)c2cc1C)C(c1ccc(C(C)C)cc1)N(c1nc(C)c(C)s1)C3=O (stereo unspecified) | -12% | . | . | 1% | . | .
N#Cc1ccc(OCC(O)CN2CCN(CC(O)COc3ccc(C#N)cc3)CC2)cc1 (stereo unspecified) | ? | ? | -3% | 26µM* | 0% | 16
Cc1ccc(NC(=O)CCC(=O)N/N=C/c2cc([N+](=O)[O-])ccc2O)cc1 | ? | ? | 14µM* | ? | 13µM* | 65
CC(C)NC(=O)c1cn([C@H]2CC[C@@H](NC(=O)/C=C/c3cccs3)CC2)nn1 | ? | . | . | -17% | . | .
O=C(Nc1cccc(Cl)c1)Nc1nnc(-c2ccncc2)s1 | 7.3µM* | ? | -11% | 5.8µM* | ? | 9
CCOC(=O)c1ccc(NC(=S)NCCC2=CCCCC2)cc1 | 29µM* | -25% | 3.2µM* | 21µM* | 2.8µM* | 28
CNC(C)[C@@H]1CC[C@@H](N)[C@@H](O[C@H]2[C@H](O)[C@@H](O[C@H]3OC[C@](C)(O)[C@H](NC)[C@H]3O)[C@H](N)C[C@@H]2N)O1 (stereo partly specified) | -18%[21.1 µM] | . | . | -6%[21.1 µM] | . | .
Cc1ccccc1S(=O)(=O)NC1OC(=O)C(Cl)=C1Cl (stereo unspecified) | 21µM* | 5% | -10% | ? | -34% | -107*
O=C(NC(=S)Nc1cccnc1Cl)c1ccco1 | -20% | ? | -7% | -10% | ? | -21
COc1ccc(C)cc1S(=O)(=O)N1CCCC(N2CCN(c3ccccc3)CC2)C1 (stereo unspecified) | ? | . | . | 21µM* | . | 40
O=[N+]([O-])c1ccc(N2CCN(Cc3ccccc3)CC2)nc1 | ? | ? | 7% | ? | -4% | 4
CC1CCc2nc(NC(=O)CN3CCN(Cc4ccc5c(c4)OCO5)CC3)sc2C1 (stereo unspecified) | 18µM* | 12µM* | -22% | 16µM* | -53% | ?
COc1ccc(OC)c(NC(=O)N2CCN(Cc3nc4ccc(C)cc4o3)CC2)c1 | ? | . | . | -2% | . | .
C[C@H](CO)N1C[C@H](C)[C@@H](CN(C)C(=O)Nc2ccc3c(c2)OCO3)Oc2c(NC(=O)Nc3ccccc3)cccc2C1=O | ? | 6.5µM* | . | ? | . | -17
O=C(NCc1ccco1)c1[nH]c(C(F)(F)F)nc1-c1ccccc1 | -11% | . | . | -28% | . | 2
O=C(COC(=O)c1cc(S(=O)(=O)N2CCCCC2)ccc1N1CCOCC1)NC1CCS(=O)(=O)C1 (stereo unspecified) | 5% | 2% | -1% | -2% | 32% | -4
CCOC(=O)C1=C(c2ccccc2)OC(N)=C(C#N)C1C1CCCCC1 (stereo unspecified) | ? | 2% | -3% | ? | -12% | 13
SMILES | TDP1 cell CPT | ELG1 DNA repair | VP16 counter | TDP1 cell noCPT | RORgamma inh | IL1B secr inh
CC(C)(C)NC(=O)c1cccc(NC(=O)c2ccc3c(c2)C(=O)N(C(C)(C)C)C3=O)c1 | ? | ? | -23% | 10µM* | ? | -96*
Cc1ccc(S(=O)(=O)N2CCN(c3nc(-c4cncn4C)nc4ccccc34)CC2)cc1 | 20µM* | . | . | ? | . | .
CCc1nc2ccccc2[nH]1 | -9% | 11% | 17% | -2% | 25% | -10
O=C(NC(=S)Nc1cc(S(=O)(=O)N2CCOCC2)ccc1N1CCOCC1)C1CCCC1 | . | -9% | 13% | . | ? | .
CC(=O)Nc1ccc(-c2ccnc3c2CC(C)(C(=O)NCCc2ccccc2)O3)cc1 (stereo unspecified) | ? | . | . | -16% | . | -17
CC(C)(C)NC(=O)C(c1c[nH]c2ccccc12)N(C(=O)Cn1nnc(-c2ccc(F)cc2)n1)c1cccc(O)c1 (stereo unspecified) | ? | ? | -13% | 21µM* | ? | ?
Cn1cccc1/C=N/n1c(-c2ccc(Cl)cc2)n[nH]c1=S | ? | 4% | ? | ? | 2.5µM* | 19
O=C(CCCCCBr)N1CCC(CC2CC(c3cccc(Br)c3)=NO2)(C(=O)NCC2CCCCC2)CC1 (stereo unspecified) | ? | ? | 1% | 21µM* | 42% | ?
COc1ccc(/C=C2/Sc3ccc(C(=O)NCCN4CCCCCC4)cc3NC2=O)cc1 | 3.7µM* | ? | 20µM* | 3.3µM* | ? | -90*
CS(=O)(=O)c1nc(S(=O)(=O)c2ccc(Cl)cc2)c(N2CCN(CCO)CC2)s1 | ? | -6% | -1% | 6% | -27% | -68*
O=C(NCCOc1ccccc1)c1cc([N+](=O)[O-])ccc1N1CCOCC1 | 1.8µM* | ? | . | 1.6µM* | . | -11
CCCNC(=O)C12CCC(C)(c3nc4cc(C)c(C)cc4nc31)C2(C)C (stereo unspecified) | 18µM* | -9% | -4% | 23µM* | -13% | -10
Cc1ccc(F)c(S(=O)(=O)NC(=O)C2(C)CCN2C(=O)Cc2cc(F)ccc2F)c1 (stereo unspecified) | 2% | . | . | 0% | . | 21
CCOc1ccc(NC(=O)C2CCN(S(=O)(=O)c3c(C)noc3C)CC2)cc1 | ? | 19% | -5% | -14% | 0% | 15
Cc1ccc(C)c(NC(=S)N(CCc2ccncc2)C(C)C)c1 | 8% | 9% | -8% | -2% | 11µM* | 27
CC1(C)SC2c3ccccc3C(=O)N2C1C(=O)O (stereo unspecified) | -7% | . | . | -19% | . | -2
O=C(NC1CCCC1)c1ccc(CSc2nc3cccnc3n2Cc2ccc(F)cc2)cc1 | -1% | . | . | -15% | . | .
